Inhibition data for 7 molecules are collected here from ChEMBL document CHEMBL1961873, “Compounds: GSK PKIS; Assays: Nanosyn kinase panel” (2012).

Test [1] has as its target Serine/threonine-protein kinase MARK2 (Homo sapiens) (UniProt Q7KZI7). The note with it: at 1 µM.
Test [2] addresses PAS domain-containing serine/threonine-protein kinase (Homo sapiens) (UniProt Q96RG2). Conditions: at 0.1 µM.
Test [3] has the same target. Conditions: at 1 µM.
Test [4] has as its target Phosphorylase b kinase gamma catalytic chain, skeletal muscle/heart isoform (Homo sapiens) (UniProt Q16816). The note with it: at 0.1 µM.
Test [5] shares this target. Conditions: at 1 µM.
For test [6], the target named is T1, Phosphorylase b kinase gamma catalytic chain, liver/testis isoform (Homo sapiens) (UniProt P15735).
T1 sequence (whole entry): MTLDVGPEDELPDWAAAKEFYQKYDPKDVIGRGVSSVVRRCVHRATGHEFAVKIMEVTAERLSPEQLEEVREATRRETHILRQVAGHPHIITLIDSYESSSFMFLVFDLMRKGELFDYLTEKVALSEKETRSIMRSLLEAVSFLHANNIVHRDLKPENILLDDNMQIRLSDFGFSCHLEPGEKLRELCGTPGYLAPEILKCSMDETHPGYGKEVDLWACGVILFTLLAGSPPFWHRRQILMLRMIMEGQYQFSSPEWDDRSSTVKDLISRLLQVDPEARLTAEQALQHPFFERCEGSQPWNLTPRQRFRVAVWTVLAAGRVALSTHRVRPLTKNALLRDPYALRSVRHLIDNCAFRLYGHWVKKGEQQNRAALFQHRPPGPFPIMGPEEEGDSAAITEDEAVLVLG
The note with it: at 0.1 µM.

Test [7] has as its target T1, Phosphorylase b kinase gamma catalytic chain, liver/testis isoform (Homo sapiens). Conditions: at 1 µM.
In test [8] the target is Serine/threonine-protein kinase pim-1 (Homo sapiens) (UniProt P11309). The note with it: at 0.1 µM.
Test [9] has the same target. The note with it: at 1 µM.
The target of test [10] is Serine/threonine-protein kinase pim-2 (Homo sapiens) (UniProt Q9P1W9). The note with it: at 0.1 µM.
The target is the same in test [11]. Conditions: at 1 µM.
Test [12] deals with Serine/threonine-protein kinase pim-3 (Homo sapiens) (UniProt Q86V86). Conditions: at 0.1 µM.
Test [13] shares this target. The note with it: at 1 µM.
The target of test [14] is T2, MAP kinase-activated protein kinase 5 (Homo sapiens) (UniProt Q8IW41).
T2 sequence (whole entry): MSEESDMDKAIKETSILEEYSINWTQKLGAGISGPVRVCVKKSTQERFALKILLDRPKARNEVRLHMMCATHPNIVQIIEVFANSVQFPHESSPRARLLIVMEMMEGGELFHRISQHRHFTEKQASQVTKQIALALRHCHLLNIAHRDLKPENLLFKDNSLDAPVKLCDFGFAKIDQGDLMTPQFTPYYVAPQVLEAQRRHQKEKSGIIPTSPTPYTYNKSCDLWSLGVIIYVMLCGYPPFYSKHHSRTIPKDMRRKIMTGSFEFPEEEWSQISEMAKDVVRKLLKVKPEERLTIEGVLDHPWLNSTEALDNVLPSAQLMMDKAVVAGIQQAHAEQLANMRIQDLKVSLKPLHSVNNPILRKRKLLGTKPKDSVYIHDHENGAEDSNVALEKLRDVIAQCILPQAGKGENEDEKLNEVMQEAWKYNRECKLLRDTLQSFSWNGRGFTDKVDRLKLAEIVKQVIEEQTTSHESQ
The note with it: at 0.1 µM.

Test [15] addresses T2, MAP kinase-activated protein kinase 5 (Homo sapiens). The note with it: at 1 µM.
In test [16] the target is Serine/threonine-protein kinase SIK1 (Homo sapiens) (UniProt P57059). The note with it: at 0.1 µM.
The target is the same in test [17]. Conditions: at 1 µM.
Test [18] has as its target Serine/threonine-protein kinase SIK2 (Homo sapiens) (UniProt Q9H0K1). The note with it: at 0.1 µM.
For test [19] the target is unchanged. Conditions: at 1 µM.
Test [20] has as its target T3, Serine/threonine-protein kinase TBK1 (Homo sapiens) (UniProt Q9UHD2).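 Further: values are the mean TBK1 inhibition, taken from the GSK PKIS screening data.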
T3 sequence (whole entry): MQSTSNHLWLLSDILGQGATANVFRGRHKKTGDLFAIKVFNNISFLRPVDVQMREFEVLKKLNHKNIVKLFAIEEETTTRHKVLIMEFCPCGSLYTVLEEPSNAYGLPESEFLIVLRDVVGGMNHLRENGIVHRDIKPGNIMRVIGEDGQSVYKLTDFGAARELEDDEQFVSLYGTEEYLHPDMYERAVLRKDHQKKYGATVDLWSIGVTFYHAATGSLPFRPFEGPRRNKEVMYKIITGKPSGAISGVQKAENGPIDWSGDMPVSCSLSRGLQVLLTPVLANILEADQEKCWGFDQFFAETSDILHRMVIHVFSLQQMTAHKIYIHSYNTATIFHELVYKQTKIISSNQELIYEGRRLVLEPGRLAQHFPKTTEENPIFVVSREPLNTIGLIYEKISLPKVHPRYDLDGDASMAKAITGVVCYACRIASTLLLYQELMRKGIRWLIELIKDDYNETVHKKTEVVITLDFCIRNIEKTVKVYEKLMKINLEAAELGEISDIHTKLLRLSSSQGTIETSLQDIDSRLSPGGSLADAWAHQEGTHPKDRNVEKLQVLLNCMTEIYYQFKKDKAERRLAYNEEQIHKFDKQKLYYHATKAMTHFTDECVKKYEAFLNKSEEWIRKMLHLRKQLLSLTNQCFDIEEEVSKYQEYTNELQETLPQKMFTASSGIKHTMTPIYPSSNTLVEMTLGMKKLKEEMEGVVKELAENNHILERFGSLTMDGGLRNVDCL
The note with it: at 0.1 µM.

Chain of Serine/threonine-protein kinase pim-1 (Homo sapiens) (P11309 whole entry, looked up): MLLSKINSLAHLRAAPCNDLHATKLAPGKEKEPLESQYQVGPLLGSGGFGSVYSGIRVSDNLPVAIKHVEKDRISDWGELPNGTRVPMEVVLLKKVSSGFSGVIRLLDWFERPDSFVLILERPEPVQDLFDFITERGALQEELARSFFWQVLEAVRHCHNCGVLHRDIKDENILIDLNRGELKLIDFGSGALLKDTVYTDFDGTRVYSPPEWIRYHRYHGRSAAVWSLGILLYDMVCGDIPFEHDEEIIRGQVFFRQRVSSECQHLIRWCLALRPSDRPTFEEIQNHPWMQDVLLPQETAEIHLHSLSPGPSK
Chain of Phosphorylase b kinase gamma catalytic chain, skeletal muscle/heart isoform (Homo sapiens) (Q16816 whole entry, looked up, canonical isoform): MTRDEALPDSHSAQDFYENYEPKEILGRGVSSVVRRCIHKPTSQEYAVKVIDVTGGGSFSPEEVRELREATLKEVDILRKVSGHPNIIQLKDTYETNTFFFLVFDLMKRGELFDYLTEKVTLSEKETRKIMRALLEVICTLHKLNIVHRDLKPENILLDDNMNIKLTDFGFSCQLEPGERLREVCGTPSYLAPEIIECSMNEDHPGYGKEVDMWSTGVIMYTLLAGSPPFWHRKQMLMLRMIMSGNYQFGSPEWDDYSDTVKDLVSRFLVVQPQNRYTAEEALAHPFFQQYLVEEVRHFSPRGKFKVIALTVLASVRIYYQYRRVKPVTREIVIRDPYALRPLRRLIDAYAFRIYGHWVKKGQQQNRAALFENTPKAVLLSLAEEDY
Chain of Serine/threonine-protein kinase MARK2 (Homo sapiens) (Q7KZI7 whole entry, the tested form may be a part): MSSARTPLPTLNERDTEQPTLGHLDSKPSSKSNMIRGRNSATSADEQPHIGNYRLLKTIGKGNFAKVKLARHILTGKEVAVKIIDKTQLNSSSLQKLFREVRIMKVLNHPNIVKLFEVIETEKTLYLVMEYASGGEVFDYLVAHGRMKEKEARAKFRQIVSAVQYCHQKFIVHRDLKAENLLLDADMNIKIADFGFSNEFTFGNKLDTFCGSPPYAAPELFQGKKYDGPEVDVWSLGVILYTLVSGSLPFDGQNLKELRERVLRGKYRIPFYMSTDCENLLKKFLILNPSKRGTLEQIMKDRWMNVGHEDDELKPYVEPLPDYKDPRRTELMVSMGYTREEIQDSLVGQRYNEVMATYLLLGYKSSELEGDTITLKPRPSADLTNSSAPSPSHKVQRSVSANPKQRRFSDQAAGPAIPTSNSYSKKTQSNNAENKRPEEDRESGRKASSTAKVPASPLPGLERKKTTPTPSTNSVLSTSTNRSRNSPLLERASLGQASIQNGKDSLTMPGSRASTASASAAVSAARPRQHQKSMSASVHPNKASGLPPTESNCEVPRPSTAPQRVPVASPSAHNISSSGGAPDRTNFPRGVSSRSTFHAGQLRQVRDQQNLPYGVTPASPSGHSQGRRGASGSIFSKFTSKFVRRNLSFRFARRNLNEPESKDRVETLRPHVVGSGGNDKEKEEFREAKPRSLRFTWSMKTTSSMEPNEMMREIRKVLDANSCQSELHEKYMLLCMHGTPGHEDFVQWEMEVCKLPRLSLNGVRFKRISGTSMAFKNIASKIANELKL
Chain of PAS domain-containing serine/threonine-protein kinase (Homo sapiens) (Q96RG2 whole entry, the tested form may be a part): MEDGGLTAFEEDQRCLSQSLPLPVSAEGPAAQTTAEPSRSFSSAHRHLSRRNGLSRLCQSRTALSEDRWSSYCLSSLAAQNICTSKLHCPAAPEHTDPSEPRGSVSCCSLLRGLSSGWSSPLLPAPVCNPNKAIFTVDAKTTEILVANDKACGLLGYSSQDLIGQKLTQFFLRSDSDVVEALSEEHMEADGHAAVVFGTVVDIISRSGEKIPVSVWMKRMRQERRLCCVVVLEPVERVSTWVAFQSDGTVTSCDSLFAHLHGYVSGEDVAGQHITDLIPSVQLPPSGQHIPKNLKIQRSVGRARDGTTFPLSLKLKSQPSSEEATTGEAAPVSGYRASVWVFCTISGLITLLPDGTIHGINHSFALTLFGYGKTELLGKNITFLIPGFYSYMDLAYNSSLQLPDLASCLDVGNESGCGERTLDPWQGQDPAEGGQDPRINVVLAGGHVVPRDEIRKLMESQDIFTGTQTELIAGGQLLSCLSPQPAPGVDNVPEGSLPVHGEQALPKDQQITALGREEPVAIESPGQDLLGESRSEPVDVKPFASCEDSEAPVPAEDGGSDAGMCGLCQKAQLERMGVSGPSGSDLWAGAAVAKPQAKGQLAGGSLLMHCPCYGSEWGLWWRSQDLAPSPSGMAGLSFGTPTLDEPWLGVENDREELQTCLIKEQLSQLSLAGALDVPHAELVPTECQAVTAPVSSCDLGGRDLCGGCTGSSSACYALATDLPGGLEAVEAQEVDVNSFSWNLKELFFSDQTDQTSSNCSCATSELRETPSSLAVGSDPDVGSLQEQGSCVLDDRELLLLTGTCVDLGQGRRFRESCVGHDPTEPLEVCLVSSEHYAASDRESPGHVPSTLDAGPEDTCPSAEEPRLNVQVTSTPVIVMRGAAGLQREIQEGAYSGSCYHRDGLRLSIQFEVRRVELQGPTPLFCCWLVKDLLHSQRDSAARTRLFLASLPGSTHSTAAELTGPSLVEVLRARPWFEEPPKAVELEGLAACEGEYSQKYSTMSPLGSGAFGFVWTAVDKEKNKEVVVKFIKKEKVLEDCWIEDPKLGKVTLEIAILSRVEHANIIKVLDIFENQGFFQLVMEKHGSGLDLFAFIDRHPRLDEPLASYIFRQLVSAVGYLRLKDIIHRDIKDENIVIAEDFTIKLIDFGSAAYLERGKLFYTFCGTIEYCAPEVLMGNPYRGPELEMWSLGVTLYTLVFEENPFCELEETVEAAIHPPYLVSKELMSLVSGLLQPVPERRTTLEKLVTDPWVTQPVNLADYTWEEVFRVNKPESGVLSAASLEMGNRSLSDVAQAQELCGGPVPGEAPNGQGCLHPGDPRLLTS
Chain of Serine/threonine-protein kinase pim-2 (Homo sapiens) (Q9P1W9 whole entry, looked up): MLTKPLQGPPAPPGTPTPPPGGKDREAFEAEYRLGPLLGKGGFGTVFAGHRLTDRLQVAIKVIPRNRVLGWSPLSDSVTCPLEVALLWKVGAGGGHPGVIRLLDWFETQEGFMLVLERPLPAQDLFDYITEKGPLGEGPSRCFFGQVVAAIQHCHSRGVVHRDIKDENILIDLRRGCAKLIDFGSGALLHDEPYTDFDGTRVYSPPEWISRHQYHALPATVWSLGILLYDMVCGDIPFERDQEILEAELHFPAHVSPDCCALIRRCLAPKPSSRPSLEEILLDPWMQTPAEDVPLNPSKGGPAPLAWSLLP
Chain of Serine/threonine-protein kinase SIK1 (Homo sapiens) (P57059 whole entry): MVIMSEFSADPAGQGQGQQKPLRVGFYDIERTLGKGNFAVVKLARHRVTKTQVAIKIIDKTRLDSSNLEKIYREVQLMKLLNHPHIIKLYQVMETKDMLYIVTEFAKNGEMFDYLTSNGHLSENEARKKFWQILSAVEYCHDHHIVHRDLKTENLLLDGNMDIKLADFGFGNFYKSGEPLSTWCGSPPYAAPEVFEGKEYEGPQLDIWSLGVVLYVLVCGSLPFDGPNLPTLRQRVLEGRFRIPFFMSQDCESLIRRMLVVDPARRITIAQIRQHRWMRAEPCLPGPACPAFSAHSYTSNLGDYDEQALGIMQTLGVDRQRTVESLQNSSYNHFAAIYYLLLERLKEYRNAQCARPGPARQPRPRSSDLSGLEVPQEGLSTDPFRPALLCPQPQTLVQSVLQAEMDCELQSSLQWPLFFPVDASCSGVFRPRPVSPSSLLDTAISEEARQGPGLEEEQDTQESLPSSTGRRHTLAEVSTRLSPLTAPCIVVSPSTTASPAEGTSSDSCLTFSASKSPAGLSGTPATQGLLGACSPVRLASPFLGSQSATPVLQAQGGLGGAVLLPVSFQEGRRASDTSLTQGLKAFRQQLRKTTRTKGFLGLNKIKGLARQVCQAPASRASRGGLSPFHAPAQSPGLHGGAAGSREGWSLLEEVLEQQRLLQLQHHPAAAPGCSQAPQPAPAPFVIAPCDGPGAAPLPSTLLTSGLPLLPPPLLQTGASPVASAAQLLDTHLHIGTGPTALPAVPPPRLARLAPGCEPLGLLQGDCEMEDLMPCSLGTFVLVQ
Chain of Serine/threonine-protein kinase SIK2 (Homo sapiens) (Q9H0K1 whole entry, looked up): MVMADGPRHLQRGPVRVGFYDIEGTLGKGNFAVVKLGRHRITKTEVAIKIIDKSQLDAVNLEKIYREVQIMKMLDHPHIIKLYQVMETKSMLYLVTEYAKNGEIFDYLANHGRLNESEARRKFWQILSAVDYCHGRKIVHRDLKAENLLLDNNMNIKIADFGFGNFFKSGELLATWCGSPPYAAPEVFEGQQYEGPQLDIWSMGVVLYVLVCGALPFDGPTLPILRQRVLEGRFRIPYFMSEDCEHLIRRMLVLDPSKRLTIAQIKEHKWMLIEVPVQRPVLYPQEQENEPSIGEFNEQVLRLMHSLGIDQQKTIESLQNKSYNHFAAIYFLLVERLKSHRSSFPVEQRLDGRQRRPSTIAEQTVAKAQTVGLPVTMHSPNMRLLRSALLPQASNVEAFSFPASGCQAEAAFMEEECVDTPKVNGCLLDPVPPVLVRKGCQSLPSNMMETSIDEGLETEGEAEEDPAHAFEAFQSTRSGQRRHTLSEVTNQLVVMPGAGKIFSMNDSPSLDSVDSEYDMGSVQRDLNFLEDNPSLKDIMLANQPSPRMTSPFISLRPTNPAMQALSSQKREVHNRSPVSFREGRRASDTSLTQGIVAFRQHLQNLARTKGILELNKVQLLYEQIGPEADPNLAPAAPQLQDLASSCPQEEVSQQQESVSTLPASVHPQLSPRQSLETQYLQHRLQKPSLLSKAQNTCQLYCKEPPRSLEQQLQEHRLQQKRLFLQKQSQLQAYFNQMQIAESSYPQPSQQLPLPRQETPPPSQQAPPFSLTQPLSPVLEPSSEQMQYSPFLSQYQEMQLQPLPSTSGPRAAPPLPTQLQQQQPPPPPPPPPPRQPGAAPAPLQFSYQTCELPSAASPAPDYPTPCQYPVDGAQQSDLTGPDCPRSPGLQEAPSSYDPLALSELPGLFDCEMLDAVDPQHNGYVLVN

One may read the inhibition as the change of the read-out against control, counted positive when it falls. Regarding `COc1cc2ncn(-c3cc(OCc4ccccc4C(F)(F)F)c(C(N)=O)s3)c2cc1OC`, the inhibition in test [1] is 12.2%; in [2], -0.15%; in test [3], 0.3%; in [4], 6.17%; in test [5], 8.75%; in [6] it was 5.36%. In addition, the inhibition in [7] was 6.56%; in test [8] it was -0.79%; in [9] it was 2.8%; in test [10], -3.6%; in test [11], -2.85%; in test [12] it was -0.3%. The inhibition in [13] came to 5.54%; in [14], 1.22%; in [15], 2.23%; in test [16], 9.96%; in [17] it was 56.6%; in [18] it was 5.82%. Moreover, the inhibition in [19] turned out to be 35.4%; in test [20] it was 3.59%.

Turning to `NS(=O)(=O)c1cccc(-c2ccc3c(NC(=O)C4CC4)n[nH]c3c2)c1`, the inhibition is 4.42% in test [1]; -1.09% in test [2]; -1.37% in [3]; 2.99% in test [4]; 2.11% in test [5]; -4.36% in [6]. For the same molecule, the inhibition in test [7] was -2.76%; in [8] it was -0.14%; in [9], 1.01%; in [10] it was 0.46%; in [11], 0.35%; in test [12], -1.61%. Further, the inhibition in [13] is 1.3%; in test [14] it was -0.5%; in test [15], 0.65%; in test [16] it was -8.4%; in [17], -0.1%; in test [18] it was -0.65%. The inhibition in test [19] is -7.23%; in [20] it was 0.24%.

Take `Cc1nnc(-c2ccc(C)c(-c3ccc(C(=O)Nc4cccc(C#N)c4)cc3)c2)o1`: the inhibition is 0.87% in [1]; 0.45% in test [2]; 4.14% in [3]; 2.07% in [4]; 6.42% in test [5]; 2.78% in test [6]. Besides, the inhibition in test [7] was 4.43%; in test [8] it was -0.05%; in [9], 0.66%; in test [10] it was 0.29%; in test [11] it was 0.22%; in [12], 0.95%. Also, the inhibition in test [13] came out at 2.47%; in [14], 0.95%; in test [15], 0.82%; in test [16], 3.54%; in [17] it was 4.65%; in [18], 4.14%. The inhibition came to 3.76% in test [19] and 5.08% in test [20].

Turning to `Cc1ccc(NC(=O)c2ccnc(N3CCCC3)c2)cc1-c1ccc(C(=O)NCC2CC2)cc1`, the inhibition was 6.34% in test [1]; -0.05% in test [2]; -1.71% in [3]; 6.43% in test [4]; 11% in test [5]; 5.9% in [6]. For the same molecule, the inhibition in [7] is 5.73%; in [8], 0.89%; in test [9], 1.92%; in test [10] it was -2.62%; in test [11], -1.68%; in test [12], -0.52%. Further, the inhibition in [13] is 1.15%; in [14], 1.02%; in [15], 1.69%; in test [16], 1.07%; in [17], 8.28%; in test [18], 0.28%. For the same molecule, the inhibition was found to be 8.6% in test [19] and 6.98% in test [20].

As to `Cn1cc(C=C2C(=O)Nc3cccnc32)c2ccccc21`, the inhibition in test [1] was 5.73%; in test [2], -0.07%; in [3], -2.27%; in [4], 4.46%; in test [5], 20.8%; in [6], 2.23%. The inhibition in test [7] amounted to 2.8%; in test [8] it was 1.3%; in [9] it was 10.4%; in test [10] it was 0.38%; in test [11], 3.47%; in test [12], 0.47%. The inhibition in test [13] is 11.5%; in test [14] it was 0.25%; in test [15], 1.48%; in [16], -0.28%; in [17] it was 9.48%; in test [18], 2.86%. The inhibition amounted to 4.37% in test [19] and 2.42% in test [20].

For the molecule `CCn1c(-c2nonc2N)nc2c(C#CC(C)(C)O)nc(CN3CCCC3)cc21`, the inhibition in [1] is 10%; in [2], 0.49%; in [3], 1.59%; in test [4] it was 2.9%; in test [5], 2.56%; in [6] it was -2.3%. Besides, the inhibition in [7] was -1.9%; in test [8], 0.28%; in test [9], -0.73%; in test [10], 0.26%; in test [11], 1.6%; in test [12], -0.35%. Further, the inhibition in test [13] is 0.7%; in test [14], -0.65%; in [15], -1.46%; in test [16], -1.04%; in test [17], 0.38%; in test [18], -6.78%. The inhibition in [19] is -1.41%; in test [20], 1.77%.

Regarding `CC1=C(C(=O)Nc2ccc3[nH]ncc3c2)C(c2ccc(F)cc2)NC(=O)N1` (stereo not given), the inhibition in [1] was 3.63%; in test [2] it was -0.71%; in test [3], -0.21%; in test [4], 4.98%; in [5] it was 4.43%; in test [6], 0.63%. Further, the inhibition was 2.08% in [7]; 0.13% in test [8]; -0.04% in test [9]; -0.16% in [10]; -0.13% in [11]; 0.21% in test [12]. Moreover, the inhibition in [13] was -0.69%; in test [14], 2.17%; in test [15], 0.76%; in test [16], 0.84%; in [17], 3.8%; in test [18], 3.04%. In addition, the inhibition was determined as 1.13% in test [19] and 2.82% in test [20].
